Test results from PubChem BioAssay (EPA / NIEHS).
Several values for one entry are separate records, joined by “and”; a condition that tells them apart may be missing. Equal entries are not always repeated. More than one record can exist for a structure, and the calls need not agree. Activity calls are given as the source filed them. Rule for the calls: active = hit-call score of the fitted dose curve at least 0.9, where 1 is the maximum; inactive = score below 0.9.

Read-out: Matrix Metallopeptidase 1 (MMP1), MMP1 (gene 4312)
Test: BSK_BE3C_MMP1: BioMAP Diversity Plus: BE3C Assay for Matrix Metallopeptidase 1 (MMP1) Biomarker Activity (AID 2283024)
Conditions: primary human bronchial epithelial cells; actives raise or lower the signal
Procedure: BSK_BE3C is a cell-based, multiplexed-readout assay that uses bronchial epithelial cell, a human lung primary cell, with measurements taken at 24 hours after chemical dosing in a 96-well plate.BSK_BE3C_MMP1 is an assay component measured in the BSK_BE3C assay. It measures MMP-1 antibody related to regulation of gene expression using ELISA technology.Data from the assay component BSK_BE3C_MMP1 was analyzed into 1 assay endpoint. This assay endpoint, BSK_BE3C_MMP1, was analyzed with bidirectional fitting relative to DMSO as the negative control and baseline of activity. Using a type of binding reporter, gain or loss-of-signal activity can be used to understand changes in the signaling as they relate to the gene MMP1. Furthermore, this assay endpoint can be referred to as a primary readout, because this assay has produced multiple assay endpoints where this one serves a signaling function. To generalize the intended target to other relatable targets, this assay endpoint is annotated to the protease intended target family, where the subfamily is matrix metalloproteinase.
The levels of cell surface (or secreted, indicated by the prefix "s") biomarker endpoints were measured by ELISA. Overt cytotoxicity to cells in confluent adherent cultures (all systems other than the BT system) was assessed by measuring total protein levels using sulforhodamine B (SRB) staining in parallel cultures at the time of biomarker measurements, indicated as SRB endpoints. For proliferation assays for adherent cell types, individual cell types are cultured at sub-confluence and relative cell numbers quantified by SRB staining at time points optimized for each system (48 h: 3C and CASM3C systems; 72 h: BT and HDF3CGF systems; 96 h: SAg system). SRB was performed by staining cells with 0.1% SRB after fixation with 10% TCA and reading wells at 560 nm.Viability and proliferation of PBMC (T cells) was quantified by Alamar Blue reduction for the SAg and BT systems. For PBMC viability (referred to as PBMC Cytotoxicity within the assay endpoint names), cells were plated (75,000/well in a 96-well plate) and then chemical samples added for 1 h before addition of activators, SEB and TSST-1 (20 ng/mL final concentration each). Cells were incubated for 90 h. Then, Alamar Blue (20 uL/well) (Invitrogen, Cat DAL1100) was added for 6 h, and the plates were read with a fluorescence microplate reader at 546/580 nm (excitation/emission). For PBMC proliferation, cells were plated and activated as above but incubated for only 16 h prior to addition of Alamar Blue. Plates were read after 6 h.

SMILES	outcome	AC50
CC(=O)CCC=C(C)CCC=C(C)C	inactive	–
NC(=O)c1c(Cl)cccc1Cl	inactive	–
c1ccc(OCCOc2ccccc2)cc1	inactive	0.0654 µM (active)
CC(=O)c1ccc(C)cc1	inactive	–
C=C(F)C(=O)OC(C(F)(F)F)C(F)(F)F	inactive	–
OCC(F)(OC(F)(F)C(F)(OC(F)(F)C(F)(F)C(F)(F)F)C(F)(F)F)C(F)(F)F (stereo not given)	inactive	2.54 µM (active)
Nc1ccc(N)c([N+](=O)[O-])c1	inactive	–
O=C(O)C(F)(F)C(F)(F)C(F)(F)C(F)(F)C(F)(F)C(F)(F)C(F)(F)C(F)F	–	11.5 µM (active) and 35.9 µM (active)
CCOC(=O)C=Cc1ccccc1	inactive	–
CC1=CC(C)C(C=O)C(C)C1 (stereo not given) (tested in a mixture with another compound)	inactive	–
CCCCCCCCCCCCS	–	20 µM (active)
CCCO[Si](OCCC)(OCCC)OCCC	inactive	–
CC(C)Cc1ccc(C(C)C(=O)O)cc1 (stereo not given)	inactive	–
CCCCN(CCO)CCO	inactive	–
CC=CC(=O)C1=C(C)C=CCC1(C)C	inactive	–
CC1(C)[C@H](C=C(Cl)Cl)[C@H]1C(=O)OCc1cccc(Oc2ccccc2)c1	inactive	–
CC(C)(C)c1cccc(O)c1	inactive	–
C=C(C)C(=O)OCCC(F)(F)C(F)(F)C(F)(F)C(F)(F)C(F)(F)C(F)(F)C(F)(F)C(F)(F)F	inactive	–
OCCN1CCOCC1	inactive	–

SMILES	outcome	AC50
O=S1(=O)CC(Cl)(Cl)C(Cl)(Cl)C1	–	2.15 µM (active)
CC(C)CCCC(C)(C)O	inactive	–
CC/C(=C(\c1ccccc1)c1ccc(OCCN(C)C)cc1)c1ccccc1	–	10.1 µM (active) and 12.3 µM (active)
O=S(=O)(O)C(F)(F)C(F)(F)OC(F)(F)C(F)(F)F	inactive	42.9 µM (active)
CC(C)(CO)CO	inactive	–
COC(=O)c1ccc(C(=O)OC)cc1	inactive	–
CCC(=O)OCC=Cc1ccccc1	inactive	–
C#C[C@]1(O)CC[C@H]2[C@@H]3CCc4cc(O)ccc4[C@H]3CC[C@@]21C	inactive	–
O=C1OC2(c3ccc(O)cc3Oc3cc(O)ccc32)c2ccccc21	inactive	–
C=CC(=O)OCC(CO)(COC(=O)C=C)COC(=O)C=C	–	3.22 µM (active)
CCCCCCCCCC(=O)OCC	inactive	–
c1ccc2c(c1)-c1ccc3ccc4cccc5cc-2c1c3c45	inactive	–
CCCCCCCC1CCCC1=O (stereo not given)	–	32.8 µM (active)
C[C@]12CC[C@@H]3c4ccc(O)cc4CC[C@H]3[C@@H]1CC[C@@H]2O	inactive	–
CCn1cc(C(=O)O)c(=O)c2ccc(C)nc21	inactive	–
CC(=O)OC(C)(C)C1CC=C(C)CC1 (stereo not given)	inactive	–
CCCCOCCOCCO	inactive	–
O=C(c1ccc(OCCN2CCCCC2)cc1)c1c(-c2ccc(O)cc2)sc2cc(O)ccc12	–	32.2 µM (active)
